The source of these data is PubChem BioAssay.

One test concerns the target Albumin (Bos taurus) (UniProt P02769). In words: bovine serum albumin binders on microarray, profiling panel, artefact control for SMM control protein annotation, biochemical, small-molecule microarray, Alexa647 label, 635/667 nm fluorescence (AID 1118).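 Also: score merges 667 nm emission intensity and signal-to-noise per printed compound spot.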 To be noted: BSA-A647 binding, fluorescence 635 nm, higher = more signal.
The nature of test [1]: small-molecule microarray binders of probe aXIP, primary screen, biochemical, NeuroSMM set, 635/667 nm fluorescence (AID 1119).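 Also: probe is the protein aXip251-270 applied at 1 µg/mL to compound-printed slides; binding of probe to printed compounds measured as 667 nm fluorescence plus signal to noise.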 To be noted: higher = more signal, called active from +8 up or from −8 down.
Test [2] in a line: small-molecule binders of probe aNOTCH3, primary screen, biochemical, small-molecule microarray, 635/667 nm fluorescence (AID 1120).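 Also: probe is a biotin-tagged antibody raised against NOTCH3 rather than NOTCH3 protein; score merges spot fluorescence near 667 nm with spot signal to noise.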 To be noted: higher = more signal.
Test [3] in a line: small-molecule binders of probe aNOTCH2, primary screen, biochemical, small-molecule microarray, 635/667 nm fluorescence (AID 1121).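 Also: score merges feature fluorescence read at 667 nm with its signal to noise.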 The following applies: higher = more signal.
Test [4] addresses Carbonic anhydrase 2 (Homo sapiens) (UniProt P00918). Briefly: CAII small-molecule binders, profiling panel, biochemical, small-molecule microarray, Alexa647-labelled CAII (AID 1122). To be noted: CAII-A647 binding fluorescence, higher = more signal.
The nature of test [5]: COS7 lysate on small-molecule microarray, probe aHis, 635 nm (AID 1123).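 Also: z-score combines 667nm fluorescence intensity with signal-to-noise per printed compound spot.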 The following applies: COS7 cell lysate, fluorescence, higher = more signal.
The nature of test [6]: compound binding in COS7 lysate, probe aLAP1, primary screen, cell lysate, small-molecule microarray (AID 1124).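 Also: lysate comes from COS7 cells expressing LAP1 and is applied at 0.3 µg/mL; score merges spot fluorescence near 667 nm with signal-to-noise over triplicate slides.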 The following applies: probe aLAP1, fluorescence, higher = more signal.
The subject of another test is Sam68 (KHDRBS1). Briefly: Sam68 small-molecule binders, primary screen, biochemical, small-molecule microarray, 635 nm fluorescence (AID 1125).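 Also: score merges 667 nm channel intensity with signal to noise over triplicate slides.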 The following applies: small-molecule microarray binding, higher = more signal.
In test [7] the test system is Chordin-like protein 2 (CHRDL2). In words: CHRDL2 small-molecule binders, primary screen, biochemical, small-molecule microarray, 635 nm fluorescence (AID 1126).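 Also: printed compound slides probed with Chrdl2 protein at 4 µg/mL for 1 h at 4 C; score merges 667 nm emission intensity with signal to noise over three replicate slides.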 To be noted: small-molecule microarray binding, fluorescence 635 nm; higher = more signal.
The target of test [8] is Concanavalin-A (Canavalia ensiformis) (UniProt P02866). In words: ConA small-molecule binders, primary screen, artefact control for SMM control protein annotation, biochemical, small-molecule microarray, Alexa647 label, 635 nm (AID 1127).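 Also: z combines 667 nm emission intensity with signal-to-noise across three replicate slides.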 The following applies: ConA-A647 binding fluorescence, higher = more signal.
Sequence of Concanavalin-A (Canavalia ensiformis) (P02866 whole entry, looked up): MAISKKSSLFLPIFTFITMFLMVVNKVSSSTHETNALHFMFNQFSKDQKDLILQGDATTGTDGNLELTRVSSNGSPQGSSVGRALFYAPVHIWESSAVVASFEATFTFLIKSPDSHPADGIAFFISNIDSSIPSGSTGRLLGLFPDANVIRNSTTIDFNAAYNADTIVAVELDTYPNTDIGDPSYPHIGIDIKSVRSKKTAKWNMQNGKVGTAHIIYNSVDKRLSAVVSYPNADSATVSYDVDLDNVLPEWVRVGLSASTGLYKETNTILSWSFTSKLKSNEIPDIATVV
The nature of test [9]: anti-His antibody binders, primary screen, artefact control for SMM control protein annotation, biochemical, small-molecule microarray, 635 nm fluorescence (AID 1128).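 Also: score merges feature fluorescence with signal-to-noise for each printed compound spot.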 To be noted: anti-His Alexa647 antibody binding, higher = more signal.
In test [10] the test system is Human papillomavirus type 1a E7 protein (residues 1-88). In words: HPV1a E7 small-molecule binders, primary screen, biochemical, small-molecule microarray, residues 1-88, 635 nm (AID 1129). The following applies: small-molecule microarray binding, fluorescence 635 nm; higher = more signal.
In test [11] the target is Focal adhesion kinase 1 (Homo sapiens) (UniProt Q05397). In words: small-molecule microarray binders of FAK, primary screen, biochemical, 635/667 nm fluorescence, BSA, DTT (AID 1130).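 Also: composite of spot emission at 667 nm and signal to noise over triplicate slides.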 To be noted: PTK2 binding, 635 nm fluorescence, higher = more signal.
Sequence of Focal adhesion kinase 1 (Homo sapiens) (Q05397 whole entry, looked up): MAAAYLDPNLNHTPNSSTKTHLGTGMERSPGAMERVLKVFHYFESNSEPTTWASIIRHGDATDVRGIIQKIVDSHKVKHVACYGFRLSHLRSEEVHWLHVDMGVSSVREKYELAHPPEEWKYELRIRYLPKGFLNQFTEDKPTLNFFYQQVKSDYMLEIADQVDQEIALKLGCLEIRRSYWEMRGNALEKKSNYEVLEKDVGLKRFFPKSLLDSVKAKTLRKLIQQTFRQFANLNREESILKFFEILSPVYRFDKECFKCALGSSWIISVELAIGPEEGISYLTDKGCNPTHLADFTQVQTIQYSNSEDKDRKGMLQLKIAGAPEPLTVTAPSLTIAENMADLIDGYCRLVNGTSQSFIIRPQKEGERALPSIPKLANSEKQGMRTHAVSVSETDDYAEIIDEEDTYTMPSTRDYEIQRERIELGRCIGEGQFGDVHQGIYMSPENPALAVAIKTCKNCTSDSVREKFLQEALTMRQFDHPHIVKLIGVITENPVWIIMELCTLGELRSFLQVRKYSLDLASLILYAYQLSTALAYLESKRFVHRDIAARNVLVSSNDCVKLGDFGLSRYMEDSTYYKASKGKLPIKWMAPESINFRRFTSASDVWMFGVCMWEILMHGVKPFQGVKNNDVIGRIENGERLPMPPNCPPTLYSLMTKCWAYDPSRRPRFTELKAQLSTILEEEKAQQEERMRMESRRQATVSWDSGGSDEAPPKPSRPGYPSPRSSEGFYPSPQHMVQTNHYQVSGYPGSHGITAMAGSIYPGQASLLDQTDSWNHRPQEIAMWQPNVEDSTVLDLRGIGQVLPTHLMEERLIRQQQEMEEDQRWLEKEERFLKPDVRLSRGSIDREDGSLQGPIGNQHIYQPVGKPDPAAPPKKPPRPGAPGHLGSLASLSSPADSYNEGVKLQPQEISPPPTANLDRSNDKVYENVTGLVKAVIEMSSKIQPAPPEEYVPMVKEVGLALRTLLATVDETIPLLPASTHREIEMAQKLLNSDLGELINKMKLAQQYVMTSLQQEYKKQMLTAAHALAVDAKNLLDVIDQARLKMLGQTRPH
The test system of test [12] is Fibrinogen (Alexa647-labelled). In words: fibrinogen binders on compound microarrays, profiling panel, artefact control for SMM control-protein annotation, biochemical, small-molecule microarray, 635/667 nm fluorescence (AID 1131).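 Also: z-score merges 667 nm fluorescence with per-spot signal-to-noise over triplicate slides.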 The following applies: fibrinogen-A647 binding fluorescence, higher = more signal.
In test [13] the target is Follistatin (Homo sapiens) (UniProt P19883). In words: follistatin binders on small-molecule microarrays, primary screen, biochemical, small-molecule microarray, 635/667 nm fluorescence (AID 1132). To be noted: FST binding, 635 nm fluorescence, higher = more signal.
Sequence of Follistatin (Homo sapiens) (P19883 whole entry, looked up): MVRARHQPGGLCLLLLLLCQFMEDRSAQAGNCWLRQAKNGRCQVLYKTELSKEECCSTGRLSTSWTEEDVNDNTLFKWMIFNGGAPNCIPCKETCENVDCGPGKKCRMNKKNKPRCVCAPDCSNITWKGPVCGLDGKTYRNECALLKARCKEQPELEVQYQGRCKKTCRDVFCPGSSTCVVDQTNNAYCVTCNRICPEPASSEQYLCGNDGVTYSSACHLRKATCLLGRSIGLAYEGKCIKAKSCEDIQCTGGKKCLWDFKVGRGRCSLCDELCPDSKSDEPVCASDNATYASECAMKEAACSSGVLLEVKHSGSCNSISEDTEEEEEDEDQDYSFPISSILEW
Test [14] has as its target Fibroblast growth factor 2 (Homo sapiens) (UniProt P09038). Briefly: FGF2 binders on small-molecule microarrays, primary screen, biochemical, small-molecule microarray, 635/667 nm fluorescence (AID 1133). The following applies: small-molecule microarray binding, FGF2, fluorescence 635/667; higher = more signal.
Test [15] can be described thus: mitochondrial membrane potential change in A549 cells, profiling panel, cell-based, JC-1 fluorescence, basal, 24 h, 100 nL (AID 1138).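 Also: A549 lung adenocarcinoma cells under basal conditions with no added stimulus; test concentration not given here.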 The following applies: higher = more signal.
In the next test the test system is Lefty1. In words: Lefty1 binders on small-molecule microarrays, primary screen, biochemical, small-molecule microarray, 635/667 nm fluorescence (AID 1139). To be noted: small-molecule microarray binding, fluorescence 635/667; higher = more signal.
Test [16] relates to wheat germ agglutinin (Triticum aestivum), Alexa647-labelled. Briefly: wheat germ agglutinin binders on compound microarrays, profiling panel, artefact control for SMM control-protein annotation, biochemical, small-molecule microarray, 635/667 nm fluorescence (AID 1140).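 Also: score merges 667 nm feature emission with signal to noise over triplicate slides.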 To be noted: WGA-A647 binding, 635 nm fluorescence, higher = more signal.
Test [17] addresses Luciferin 4-monooxygenase (Photinus pyralis) (UniProt P08659). Briefly: firefly luciferase enzyme inhibitors, primary screen, biochemical, luminescence, purified enzyme, 2006 set (AID 1141).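 Also: cell-free assay with purified firefly luciferase at 100 ng per well in PBS; test concentration not given here.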 To be noted: SteadyGlo luminescence, 30 min, higher = more signal, called active from +8 up or from −8 down.

Active and inactive are the calls of the source.

Sequence of Fibroblast growth factor 2 (Homo sapiens) (P09038 whole entry, looked up): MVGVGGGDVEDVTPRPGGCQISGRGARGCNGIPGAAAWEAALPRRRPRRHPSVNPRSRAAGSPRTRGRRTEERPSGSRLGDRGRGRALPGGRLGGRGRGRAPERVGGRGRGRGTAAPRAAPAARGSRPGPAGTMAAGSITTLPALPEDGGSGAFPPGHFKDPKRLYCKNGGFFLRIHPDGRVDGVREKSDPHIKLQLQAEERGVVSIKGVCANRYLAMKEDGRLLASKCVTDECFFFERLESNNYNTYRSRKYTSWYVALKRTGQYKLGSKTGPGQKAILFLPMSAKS
Sequence of Albumin (Bos taurus) (P02769 whole entry, looked up): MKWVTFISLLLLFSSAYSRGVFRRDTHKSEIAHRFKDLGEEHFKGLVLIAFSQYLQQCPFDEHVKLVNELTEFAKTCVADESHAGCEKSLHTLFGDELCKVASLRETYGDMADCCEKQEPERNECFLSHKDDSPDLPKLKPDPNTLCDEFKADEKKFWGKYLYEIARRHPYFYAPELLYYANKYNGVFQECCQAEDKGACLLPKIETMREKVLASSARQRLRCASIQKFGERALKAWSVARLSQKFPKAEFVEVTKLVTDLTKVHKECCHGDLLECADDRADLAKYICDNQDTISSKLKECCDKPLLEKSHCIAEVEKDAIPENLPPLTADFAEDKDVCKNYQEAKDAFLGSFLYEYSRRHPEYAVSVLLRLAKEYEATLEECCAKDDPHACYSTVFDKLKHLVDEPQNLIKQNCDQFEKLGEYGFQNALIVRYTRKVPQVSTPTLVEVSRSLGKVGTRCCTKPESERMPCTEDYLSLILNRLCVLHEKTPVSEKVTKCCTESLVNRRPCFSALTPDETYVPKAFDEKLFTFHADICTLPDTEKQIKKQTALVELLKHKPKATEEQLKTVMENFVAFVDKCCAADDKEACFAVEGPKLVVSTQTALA
Sequence of Luciferin 4-monooxygenase (Photinus pyralis) (P08659 whole entry, looked up): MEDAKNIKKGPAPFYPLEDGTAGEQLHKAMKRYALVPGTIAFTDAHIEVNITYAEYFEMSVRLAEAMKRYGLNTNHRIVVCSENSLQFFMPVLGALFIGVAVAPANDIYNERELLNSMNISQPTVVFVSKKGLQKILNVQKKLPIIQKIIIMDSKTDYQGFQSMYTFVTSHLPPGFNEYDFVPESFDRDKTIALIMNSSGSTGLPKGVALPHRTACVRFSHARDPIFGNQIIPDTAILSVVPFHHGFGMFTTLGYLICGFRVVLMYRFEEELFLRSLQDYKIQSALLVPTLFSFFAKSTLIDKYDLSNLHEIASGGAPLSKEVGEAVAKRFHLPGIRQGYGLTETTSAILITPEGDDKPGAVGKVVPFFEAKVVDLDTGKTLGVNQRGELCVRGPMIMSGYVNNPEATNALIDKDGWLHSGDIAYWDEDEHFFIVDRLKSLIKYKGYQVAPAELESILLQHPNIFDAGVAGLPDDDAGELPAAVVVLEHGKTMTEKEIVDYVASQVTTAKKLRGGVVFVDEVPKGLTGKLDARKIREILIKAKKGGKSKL

As for `CO[C@H]1O[C@H](CO)[C@@H](OC(=O)Nc2ccc(Oc3ccccc3)cc2)[C@H](OC(=O)Nc2ccccc2-c2ccccc2)[C@H]1OC(=O)Nc1ccccc1-c1ccccc1`, the composite z-score with Albumin (Bos taurus) is 0.892; in test [2] it was 0.289; in test [3], -0.0519; in test [4], 0.442; in test [5], 2.68; in [6], 1.26. Further, the composite z-score in the test on Sam68 (KHDRBS1) was 1.31; in test [7], 0.203; in [8], 1.18; in [9] it was 2.31; in [10], 1.24; in test [11], 1.62. Besides, the composite z-score came to 0.98 in test [12]; 0.95 in test [13]; 0.938 in [14]; 0.62 with Lefty1; 1.38 in [16]. In addition, the composite Z-score in test [1] was -0.0478 (inactive). Also, the z-score in [15] was -1.28; in test [17], -1.02 (inactive).
In the case of `O=C1C[C@@](C(=O)NC2CC2)(c2ccc([N+](=O)[O-])cc2)[C@@H](c2ccc(CO)cc2I)N1CC12CC3CC(CC(C3)C1)C2`, the composite z-score was -0.344 with Albumin (Bos taurus); 0.0538 in [2]; -0.19 in test [3]; 0.473 in test [4]; 1.64 in test [5]; 2.12 in [6]. Further, the composite z-score in the test with Sam68 (KHDRBS1) is 1.12; in test [7] it was 0.224; in [8], 1.1; in test [9] it was -0.317; in [10], 1.18; in [11] it was 0.32. The composite z-score amounted to 0.751 in [12]; 1.07 in [13]; 0.718 in test [14]; 1.15 with Lefty1; 0.793 in test [16]. In addition, the composite Z-score in test [1] is 0.381 (inactive). Also, the z-score in test [15] was -0.558; in test [17] it was -0.318 (inactive).
With `CCCNC(=O)[C@@H]1c2ccccc2C(=O)N(Cc2cc(F)cc(C(F)(F)F)c2)[C@H]1c1ccc(CO)cc1`, the composite z-score is -0.0179 in the test with Albumin (Bos taurus); 0.193 in test [2]; 0.171 in [3]; 0.584 in [4]; 2.2 in test [5]; -0.273 in [6]. Besides, the composite z-score in the test on Sam68 (KHDRBS1) is 1.3; in test [7] it was 0.341; in test [8], 1.14; in test [9] it was 2.1; in test [10], 1.14; in [11], 0.674. Besides, the composite z-score in test [12] is 0.62; in test [13], 1.41; in test [14], 0.587; with Lefty1, 1.58; in [16] it was 0.628. The composite Z-score in test [1] is 0.457 (inactive). Moreover, the z-score in test [15] is 1.74; in [17], -0.747 (inactive).
On to `COc1ccc([Si](C)(C)[C@@H]2[C@@H](CC(=O)N(CCO)Cc3ccccc3)O[C@]3(C(=O)N(Cc4cccc(N5CCC5=O)c4)c4ccccc43)[C@H]2C)cc1`, for which the composite z-score with Albumin (Bos taurus) is 0.047; in test [2], -0.0647; in [3], -0.0916; in [4], 0.401; in [5], 2.49; in [6], 1.95. In addition, the composite z-score in the test with Sam68 (KHDRBS1) stood at 1.05; in [7], 0.9; in [8], 0.902; in [9], 0.863; in test [10], 1.1; in test [11], 0.545. The composite z-score in test [12] was -0.0806; in test [13] it was 1.3; in test [14], 1.4; with Lefty1 it was 1.49; in [16], 0.163. Also, the composite Z-score in [1] is 0.0923 (inactive). The z-score in [15] was -0.282; in test [17], 0.352 (inactive).
As to `COCC(=C=CC[C@H](O)c1ccc(OCCO)cc1)C[C@H](O)c1ccccn1`, the composite z-score with Albumin (Bos taurus) was -0.769; in test [2], -0.217; in [3], -0.0942; in test [4], 0.603; in test [5], 0.257; in test [6], -0.0662. For the same compound, the composite z-score was 0.359 in the test on Sam68 (KHDRBS1); -0.6 in test [7]; 0.0109 in test [8]; -0.0301 in test [9]; 0.401 in test [10]; -0.389 in [11]. The composite z-score in test [12] is -0.263; in [13], 0.193; in test [14], 0.0116; with Lefty1, 0.233; in test [16] it was -0.32. For the same compound, in test [1], the composite Z-score was 1.14 (inactive). Further, the z-score in test [15] was 1.92; in test [17], -2.45 (inactive).
As to `CO[C@H]1COC(=O)[C@H](C)NC(=O)CC=C[C@@H](C)[C@H](NS(=O)(=O)c2ccc(C)cc2)COC(=O)[C@@H](OCc2ccccc2)C=C[C@@H]1C`, the composite z-score with Albumin (Bos taurus) was 0.228; in test [2], -0.0932; in [3], -0.154; in test [4], -0.367; in [5] it was -0.959; in [6], -0.659. In addition, the composite z-score in the test with Sam68 (KHDRBS1) is 0.133; in test [7], 1.03; in test [8], -0.333; in [9], -1.04; in [10], -0.515; in test [11], 0.269. Besides, the composite z-score in test [12] was -0.394; in [13] it was 0.641; in test [14], 0.574; in the test on Lefty1, 1.02; in test [16], -0.609. The composite Z-score in test [1] is 0.0585 (inactive). The z-score was 1.87 in test [15] and -0.893 (inactive) in test [17].
